# Results as given in PubChem BioAssay.
# “And” between values parts separate entries of the source, which are not always exact repeats. Identical values can stand only once. The source made the active and inactive calls.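 Rule for the calls, unless noted: active = normalized viability below 100% at a tested concentration; inactive = the rest.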
# Tests used:
# [1] = viability loss with induced miR-34 in A549 – imaging, A549 dox-inducible miR-34, nuclei and caspase counts, primary screen (AID 1347080;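 active = compounds whose cell count with miR-34 switched on is under 0.7 times the count with it off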); conditions: A549 miR-34 inducible, Hoechst nuclei count, 48 h
# [2] = MELAS cybrid and Rieske KO viability enhancers – cell-based, MELAS cybrids, Rieske KO mouse fibroblasts, CellTiter-Glo, primary screen (AID 1508586;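 active = mean z-score across replicates of 1.96 or higher in either the MELAS or the Rieske mutant cell line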;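 note: z relative to plate mean and SD of compound and empty wells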); conditions: low glucose
# [3] = drug combination growth inhibition, ovarian cancer – cell-based, oncology-focused library, rucaparib conditional, profiling panel (AID 1508598); conditions: patient-derived ovarian cancer cells, CellTiter-Glo viability, 144 h, stronger effect = lower value
# [4] = growth inhibition, single agent or in combination, cell-based, chromothripsis tumors, cisplatin or BGB combos (AID 1671449; in the data active = inhibition above about 80%;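 note: cells exposed for 96 hours; 0% = vehicle DMSO and 100% = killing by high DMSO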); conditions: LFS_MB_P medulloblastoma cells
# [5] = growth inhibition, single agent and combos, cell-based, chromothripsis tumors, cisplatin or BGB combos (AID 1671450; in the data active = inhibition above about 80%;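 note: cells exposed to compound for four days; 0% = vehicle DMSO and 100% = cell killing by high DMSO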); conditions: HDN33 neuroblastoma cells, stronger effect = higher value
# [6] = growth inhibition, single agents and combos, ICB984, cell-based, cisplatin or BGB combos, synergistic combos for chromothripsis tumors (AID 1671451; call rule not given here;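 note: cells exposed for 96 hours before readout; 0% = vehicle DMSO and 100% = killing by high DMSO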); conditions: ICB984 medulloblastoma cells, drug combinations, stronger effect = higher value
# [7] = growth inhibition, single agents and combos, LFS_MB_1R, cell-based, cisplatin or BGB combos, synergistic combos for chromothripsis tumors (AID 1671452; in the data active = inhibition above about 80%;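 note: cells exposed for 96 hours before readout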); conditions: LFS_MB_1R medulloblastoma cells, stronger effect = higher value
# [8] = growth inhibition, single agents and combos, HTB85, cell-based, BGB or cisplatin IC20 combos, synergistic combos for chromothripsis tumors (AID 1671453; in the data active = inhibition above about 80%;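 note: cells exposed for 96 hours before readout; 0% = vehicle DMSO and 100% = high DMSO killing control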); conditions: HTB85 osteosarcoma cells, drug combinations, stronger effect = higher value
# [9] = growth inhibition, single agents and combos, CRL2098, cell-based, BGB or cisplatin IC20 combos, synergistic combos for chromothripsis tumors (AID 1671454; in the data active = inhibition above about 80%;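 note: cells exposed for 96 h before readout; 0% = vehicle DMSO and 100% = killing by high DMSO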); conditions: CRL2098 osteosarcoma cells, drug combinations, stronger effect = higher value
# [10] = growth inhibition, single agents and combos, HD-MB03, cell-based, BGB or cisplatin IC20 combos, synergistic combos for chromothripsis tumors (AID 1671455; in the data active = inhibition above about 83%;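 note: 0% = vehicle DMSO and 100% = high DMSO as cytotoxic control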); conditions: HD-MB03 medulloblastoma cells, stronger effect = higher value
# [11] = growth inhibition, single agents and combos, UWB1.289, cell-based, BGB or cisplatin combos, synergistic combos for chromothripsis tumors (AID 1671456; in the data active = inhibition above about 80%;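 note: cells exposed to compound for four days; 0% = vehicle DMSO and 100% = killing by high DMSO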); conditions: UWB1.289 ovarian carcinoma cells, stronger effect = higher value
# [12] = growth inhibition, single agents and combos, LFS_MB_2R, cell-based, cisplatin combos, synergistic combos for chromothripsis tumors (AID 1671457; in the data active = inhibition above about 80%;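 note: cells exposed to compound for four days before readout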); conditions: LFS_MB_2R medulloblastoma cells, stronger effect = higher value
# [13] = growth inhibition, MDA-MB-436, cell-based, BGB or cisplatin combos, synergistic combos for chromothripsis tumors (AID 1671458; call rule not given here;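 note: cells exposed for 96 hours; 0% = vehicle DMSO and 100% = killing by high DMSO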); conditions: MDA-MB-436 breast carcinoma growth inhibition, drug combinations, stronger effect = higher value
# [14] = UWB1.289_BRCA1 ovarian cancer growth, cell-based, BGB or cisplatin combinations (AID 1671459; in the data active = inhibition above about 80%); conditions: UWB1.289 BRCA1 ovarian carcinoma, drug combinations, stronger effect = higher value
# [15] = BT084 cell growth, single and combined drugs, ICGC_MB145, cisplatin and BGB IC40 combos (AID 1671461; in the data active = inhibition above about 80%;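 note: cells exposed to drugs for 96 hours; 0% = vehicle DMSO and 100% = high DMSO full killing control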); conditions: BT084 medulloblastoma cells, drug combinations, stronger effect = higher value
# [16] = RCMB18 cell growth, single agent and combined, cisplatin and BGB IC40 combos (AID 1671462; in the data active = inhibition above about 80%;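 note: cells exposed to compound for four days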); conditions: RCMB18 medulloblastoma cells, stronger effect = higher value
# [17] = CRL1545 cell growth, single agent and combined, cisplatin and BGB IC20 combos (AID 1671464; in the data active = inhibition above about 80%;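 note: cells exposed to compound for 96 hours before readout; 0% = vehicle DMSO and 100% = high DMSO killing control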); conditions: CRL1545 osteosarcoma cells, stronger effect = higher value
# [18] = measured here: combination with BGB IC40, at 0.05 µM
# [19] = measured here: with BGB IC20 combination, at 0.5 µM
# [20] = measured here: with cisplatin IC20 combination, at 0.5 µM
# [21] = measured here: combination with cisplatin, at 0.5 µM
# [22] = measured here: combination with cisplatin, at 5 µM
structure (smiles),measurement,setting,value
CCOC(=O)NCCCC(=O)NCCc1ccccc1,fold change,"[1]; stronger effect = lower value, cell number ratio, induced over uninduced",0.978 (inactive)
same,fold change,[1]; measured here: relative caspase fold change +Dox/-Dox,0.408
same,cell count,"[1]; measured here: total cells with miR-34 induction, stronger effect = lower value",8950
same,cell count,[1]; measured here: total cells without miR-34 induction,9150
same,z-score,"[2]; MELAS cybrid survival, CellTiter-Glo 48 h, stronger effect = higher value",-0.307 (inactive)
same,z-score,"[2]; Rieske KO mouse fibroblast survival, CellTiter-Glo 72 h",0.919
same,viability,"[3]; at 0.000305 µM, OCI-C5x cells, with rucaparib 10 µM, 100% = cells with rucaparib alone",123% (inactive)
same,viability,"[3]; at 0.000305 µM, OCI-C5x cells, without rucaparib",98.5% (active)
same,viability,"[3]; at 0.000305 µM, OCI-P5x cells, with rucaparib 20 µM, 100% = cells with rucaparib alone",93.8% (active)
same,viability,"[3]; at 0.000305 µM, OCI-P5x cells, without rucaparib",94.2% (active)
same,viability,"[3]; at 0.00122 µM, OCI-C5x cells, with rucaparib 10 µM, 100% = cells with rucaparib alone",108% (inactive)
same,viability,"[3]; at 0.00122 µM, OCI-C5x cells, without rucaparib",102% (inactive)
same,viability,"[3]; at 0.00122 µM, OCI-P5x cells, with rucaparib 20 µM, 100% = cells with rucaparib alone",95.3% (active)
same,viability,"[3]; at 0.00122 µM, OCI-P5x cells, without rucaparib",93.4% (active)
same,viability,"[3]; at 0.00488 µM, OCI-C5x cells, with rucaparib 10 µM, 100% = cells with rucaparib alone",111% (inactive)
same,viability,"[3]; at 0.00488 µM, OCI-C5x cells, without rucaparib",110% (inactive)
same,viability,"[3]; at 0.00488 µM, OCI-P5x cells, with rucaparib 20 µM, 100% = cells with rucaparib alone",92.7% (active)
same,viability,"[3]; at 0.00488 µM, OCI-P5x cells, without rucaparib",96.6% (active)
same,viability,"[3]; at 0.0195 µM, OCI-C5x cells, with rucaparib 10 µM, 100% = cells with rucaparib alone",116% (inactive)
same,viability,"[3]; at 0.0195 µM, OCI-C5x cells, without rucaparib",115% (inactive)
same,viability,"[3]; at 0.0195 µM, OCI-P5x cells, with rucaparib 20 µM, 100% = cells with rucaparib alone",93.3% (active)
same,viability,"[3]; at 0.0195 µM, OCI-P5x cells, without rucaparib",94.2% (active)
same,viability,"[3]; at 0.0781 µM, OCI-C5x cells, with rucaparib 10 µM, 100% = cells with rucaparib alone",110% (inactive)
same,viability,"[3]; at 0.0781 µM, OCI-C5x cells, without rucaparib",108% (inactive)
same,viability,"[3]; at 0.0781 µM, OCI-P5x cells, with rucaparib 20 µM, 100% = cells with rucaparib alone",94.7% (active)
same,viability,"[3]; at 0.0781 µM, OCI-P5x cells, without rucaparib",99.6% (active)
same,viability,"[3]; at 0.313 µM, OCI-C5x cells, with rucaparib 10 µM, 100% = cells with rucaparib alone",117% (inactive)
same,viability,"[3]; at 0.313 µM, OCI-C5x cells, without rucaparib",106% (inactive)
same,viability,"[3]; at 0.313 µM, OCI-P5x cells, with rucaparib 20 µM, 100% = cells with rucaparib alone",88.9% (active)
same,viability,"[3]; at 0.313 µM, OCI-P5x cells, without rucaparib",104% (inactive)
same,viability,"[3]; at 1.25 µM, OCI-C5x cells, with rucaparib 10 µM, 100% = cells with rucaparib alone",118% (inactive)
same,viability,"[3]; at 1.25 µM, OCI-C5x cells, without rucaparib",111% (inactive)
same,viability,"[3]; at 1.25 µM, OCI-P5x cells, with rucaparib 20 µM, 100% = cells with rucaparib alone",89.5% (active)
same,viability,"[3]; at 1.25 µM, OCI-P5x cells, without rucaparib",99.1% (active)
same,viability,"[3]; at 5 µM, OCI-C5x cells, with rucaparib 10 µM, 100% = cells with rucaparib alone",116% (inactive)
same,viability,"[3]; at 5 µM, OCI-C5x cells, without rucaparib",109% (inactive)
same,viability,"[3]; at 5 µM, OCI-P5x cells, with rucaparib 20 µM, 100% = cells with rucaparib alone",83.3% (active)
same,viability,"[3]; at 5 µM, OCI-P5x cells, without rucaparib",89.3% (active)
same,inhibition,"[4]; at 0.5 µM, stronger effect = higher value",-22.5% (inactive) and -16.6% (inactive)
same,inhibition,"[4]; measured here: combination with BGB IC20, at 0.005 µM",-34.5% and -4.15%
same,inhibition,"[4]; measured here: combination with BGB IC40, at 0.005 µM",74.6% and -15.4%
same,inhibition,[4]; [18],-17.3% and -8.02%
same,inhibition,"[4]; measured here: combination with cisplatin, at 0.5 µM, stronger effect = higher value",-12.8% and -32.3%
same,inhibition,"[4]; measured here: combination with cisplatin, at 5 µM, stronger effect = higher value",-34.9% and -31.3%
same,inhibition,"[5]; BGB combo, at 5 µM",-65.3% and -26.9%
same,inhibition,[5]; at 0.5 µM,-38.5% (inactive) and -17.7% (inactive)
same,inhibition,"[5]; cisplatin combo, at 5 µM",-63.5% and -31.2%
same,inhibition,[5]; [19],-39.2% and -23.4%
same,inhibition,[5]; [20],-28% and -17.7%
same,inhibition,"[5]; single agent, at 5 µM",-54.8% and -22.1%
same,inhibition,"[6]; BGB IC20 combo, at 0.005 µM",-37.9% and -8.12%
same,inhibition,"[6]; BGB IC40 combo, at 0.005 µM",-29.1% and -31.3%
same,inhibition,"[6]; BGB IC40 combo, at 0.05 µM",-30% and -50.9%
same,inhibition,[6]; at 0.5 µM,-27.9% (inactive) and -27.3% (inactive)
same,inhibition,"[6]; cisplatin combo, at 0.05 µM",-36.7% and -56.9%
same,inhibition,"[6]; cisplatin combo, at 0.5 µM",-28.4% and -31.6%
same,inhibition,"[6]; cisplatin combo, at 5 µM",-21.8% and -22.7%
same,inhibition,"[6]; measured here: 5 uM single agent, at 5 µM",-34% and -5.68%
same,inhibition,[7]; at 0.5 µM,-35.7% (inactive) and -30.1% (inactive)
same,inhibition,[7]; [18],-32.7% and -26.4%
same,inhibition,[7]; [21],-69.3% and -37.1%
same,inhibition,[7]; [22],-41.3% and -32.8%
same,inhibition,[8]; at 0.5 µM,-20.7% (inactive) and -9.16% (inactive)
same,inhibition,"[8]; measured here: with BGB IC20, at 0.5 µM",-7.26% and 6.66%
same,inhibition,"[8]; measured here: with BGB IC20, at 5 µM",-10.7% and -19.1%
same,inhibition,"[8]; measured here: with cisplatin IC20, at 0.5 µM",-27.1% and -24.2%
same,inhibition,"[8]; measured here: with cisplatin IC20, at 5 µM",18% and -25.8%
same,inhibition,"[8]; single agent, at 5 µM",-17.5% and -2.77%
same,inhibition,[9]; at 0.5 µM,-89.4% (inactive) and -48.9% (inactive)
same,inhibition,"[9]; measured here: combination with BGB at IC20, at 0.5 µM",-73.5% and 13.5%
same,inhibition,"[9]; measured here: combination with cisplatin at IC20, at 0.5 µM",-117% and -69.6%
same,inhibition,[10]; at 0.5 µM,-22.5% (inactive) and -0.04% (inactive)
same,inhibition,"[10]; measured here: combo with BGB at IC20, at 0.5 µM",-19.9% and -14.2%
same,inhibition,"[10]; measured here: combo with cisplatin at IC20, at 0.5 µM",-31.5% and 17.9%
same,inhibition,[11]; at 0.5 µM,-19.7% (inactive) and -14.9% (inactive)
same,inhibition,"[11]; measured here: inhibition with BGB combination, at 0.05 µM",-30.7% and -21.8%
same,inhibition,"[11]; measured here: inhibition with cisplatin combination, at 0.05 µM",-28.1% and -20.9%
same,inhibition,[12]; at 0.5 µM,-12.3% (inactive) and -24.7% (inactive)
same,inhibition,[12]; [21],-9.92% and -32%
same,inhibition,[12]; [22],-15.4% and -22.8%
same,inhibition,[13]; at 0.5 µM,-30.7% (inactive) and -10.1% (inactive)
same,inhibition,"[13]; measured here: BGB combination, at 0.5 µM",-24.7% and -2.6%
same,inhibition,"[13]; measured here: BGB combination, at 5 µM",-6.13% and -14.1%
same,inhibition,"[13]; measured here: cisplatin combination, at 0.5 µM",-47% and -19.2%
same,inhibition,"[13]; measured here: cisplatin combination, at 5 µM",-39.2% and -16.3%
same,inhibition,"[14]; BGB combination, concentration series, at 5 µM",-32.5% and 1.48%
same,inhibition,[14]; at 0.5 µM,-24.6% (inactive) and -10.6% (inactive)
same,inhibition,"[14]; cisplatin combination, concentration series, at 5 µM",-5.77% and 15.9%
same,inhibition,[15]; at 0.5 µM,-9.48% (inactive) and -15.9% (inactive)
same,inhibition,"[15]; cisplatin combination, at 0.5 µM",-0.569% and -16.9%
same,inhibition,"[15]; cisplatin combination, at 5 µM",-138% and -1.29%
same,inhibition,"[15]; measured here: BGB IC40 combination 0.05 uM, at 0.05 µM",-26.7% and -17.1%
same,inhibition,"[15]; single agent, at 5 µM",-8.38% and 9.97%
same,inhibition,[16]; at 0.5 µM,-8.55% (inactive) and -27.8% (inactive)
same,inhibition,"[16]; cisplatin combo, at 5 µM",7.25% and -23.2%
same,inhibition,"[16]; measured here: BGB IC40 combination, at 0.05 µM",-14% and -29.5%
same,inhibition,[16]; [21],4.17% and -12.7%
same,inhibition,"[16]; single agent, at 5 µM",-2.65% and -61.4%
same,inhibition,[17]; at 0.5 µM,-24.2% (inactive) and -17.6% (inactive)
same,inhibition,[17]; [19],-40% and -29.3%
same,inhibition,[17]; [20],-18.2% and -11.8%
same,inhibition,"[17]; single agent, at 0.05 µM",-24.2% and 17.5%
same,inhibition,"[17]; single agent, at 5 µM",9.21% and -20.7%
